Hits are enriched below; roughly 7.9% of the tested compounds scored in any of these assays.
HT1080 IDH1KD tx = toxicity to HT-1080 IDH1 knockdown cells (counter line); HT-1080 IDH1 knockdown viability, ATP luminescence, 48 h; Potency, µM (doses to about 46.1 µM), without a hit: at the top dose activity, negative = toxicity, hits mostly cytotoxic; hit rate 2% among 360,000; AID 686971;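 also: 0% = DMSO wells and -100% = cell-free medium wells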
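Assay cells: HT-1080 with IDH1 knockdown, 750 per well, RPMI/5% FBS. Exposure: 48 h at 37 °C following 2 h pre-incubation. Read: CellTiter-Glo luminescence; fitted concentration-response, curve class assigned.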
SW480 rerep = inducers of DNA re-replication in SW480 colon cancer cells. hit rate 1.8% among 340,000. AID 624297. SW480 DNA re-replication, Hoechst DNA content imaging, 48 h. Potency, µM (doses to about 46.1 µM), for the others: top-dose re-replication activation, actives largely listed as activators; also: % of control where 0% means no effect; nearly all actives have a fitted effect of over 55% in size
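Compounds, transferred as 23 nL by pin tool, were incubated with cells for 48 hr; DNA content per nucleus was then quantified by Hoechst staining and fluorescence plate imaging.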
HT1080NT lethal = kills 2HG-producing HT-1080-NT fibrosarcoma cells. HT-1080-NT fibrosarcoma viability, CellTiter-Glo ATP luminescence, 48 h. Potency, µM (highest dose often 46.1 µM), without a hit: at the top dose activity, negative = less viability, hits mostly cytotoxic. hit rate 1.6% among 360,000;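 also: NT is the 2HG producing partner of a matched IDH1 knockdown line; 0% = DMSO-treated cells and -100% = media-only wells without cells; nearly all actives have a fitted effect of over 55% in size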
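Viability of the 2HG-overproducing fibrosarcoma line after 48 hours of compound exposure at 37 degrees C was determined by luminescence with CellTiter-Glo, and concentration-effect curves were then fitted and categorized.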
MCF10A rereplic = DNA re-replication induction in MCF 10a cells; Potency, µM (top dose mostly 46.1 µM), for inactives: at the top dose activity, positive = re-replication, actives largely listed as activators; hit rate 2.9% among 350,000; MCF 10A DNA re-replication, Hoechst nuclear intensity, 48 h; also: % of control where 0% means no effect; nearly all actives have a fitted effect of over 50% in size
KB-V1 cytotox = KB-V1 MDR subline cytotoxicity; KB-V1 MDR cells viability, CellTiter-Glo, 72 h; Potency, µM (series often up to 46.1 µM), actives largely listed as cytotoxic; hit rate 3.4% among 400,000; also: % is scaled to controls: 0 for no effect and ±100 for the full control effect; nearly all actives have a fitted effect of over 60% in size
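qHTS viability screen in drug-selected KB-V1 MDR cells: 72 h compound treatment at 37 degrees C, ATP luminescence end point.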
KB-3-1 cytotox = KB-3-1 parental cell cytotoxicity; Potency, µM (series often up to 46.1 µM), hits mostly cytotoxic; hit rate 1.4% among 400,000; KB-3-1 viability, CellTiter-Glo ATP luminescence, 72 h; also: % is scaled to controls: 0 for no effect and ±100 for the full control effect; nearly all actives have a fitted effect of over 60% in size
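Parental KB-3-1 adenocarcinoma cells in phenol-red-free DMEM with 10% FBS were pin-treated with compounds at several concentrations, incubated 72 h at 37 °C, and viability read by CellTiter-Glo luminescence; concentration-effect curves were fitted after normalization.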
Numbers without * were called inactive; i = inactive; ? = inconclusive; · = no result shown; [ ] = remark or other dose. Calls follow the shape of the dose curve; as a rule, active = well fitted curve in the direction sought with a large enough effect; inconclusive = small, poorly fitted or top-dose-only effect, or another doubt; inactive = no such curve, though single readings can be large; an effect the other way counts as inactive or inconclusive. Potency is read from the fitted curve at half-maximal effect.

SMILES	HT1080 IDH1KD tx	SW480 rerep	HT1080NT lethal	MCF10A rereplic	KB-V1 cytotox	KB-3-1 cytotox
COc1ccc(C2(NC(C)=O)CCN(Cc3cccnc3)CC2)cc1	17%	-1%	13%	?	i	i
CCOC(=O)C1C(=O)NC(c2ccccc2)=NC1c1ccc(F)cc1 (centres undefined)	12%	3%	20%	6%	i	i
O=c1[nH]cnc(O)c1C(c1cccc([N+](=O)[O-])c1)c1c(O)nc[nH]c1=O	-2%	-52%	-23%	-10%	i	i
O=C(N/N=C/c1ccc2c(c1)OCO2)c1ccc(COCC(F)(F)C(F)F)cc1	1.3µM*	6.5µM*	1µM*	?	i	8.2µM*
Cc1ccc(Nc2ncc(C(=O)NCCCN3CCN(C)CC3)c3ccccc23)cc1Cl	26µM*	?	16µM*	23µM*	?	i
C=CC[n+]1c(-c2ccc(Cl)cc2Cl)csc1Nc1c(C)n(C)n(-c2ccccc2)c1=O	15µM*	?	21µM*	?	i	?
CS(=O)(=O)c1nc(-c2ccccc2)cc(C(F)(F)F)n1	12µM*	?	21µM*	2.6µM*	?	?
CS(=O)(=O)c1ccc(C(=O)NCCN2C(=O)S/C(=C\c3cccnc3)C2=O)cc1[N+](=O)[O-]	?	2.1µM*	?	13µM*	i	?
Cn1cc([N+](=O)[O-])c(C(=O)Nc2cc(Oc3ccccc3)cc([N+](=O)[O-])c2)n1	6.5µM*	4.1µM*	18µM*	2.9µM*	?	?
C[C@H](O)CNC(=O)c1[nH]cnc1C(=O)Nc1ccc(CNC(=O)OC(C)(C)C)cc1	1%	·	-21%	·	i	i
O=C(CCn1ccc2cc(S(=O)(=O)N3CCCC3)ccc21)NCc1ccccc1Cl	·	·	·	·	?	i
COc1ccc(CN2C(=O)[C@H]3Cc4c([nH]c5ccccc45)C(C)(C)N3C2=O)cc1	·	-4%	·	9.2µM*	?	?
CCCCN(C)CCNC(=O)c1cc2c(-c3cccc(OC)c3)nn(C)c2s1	23µM*	?	18µM*	?	?	i
CC1=NN(c2nc3ccccc3[nH]2)C(=O)/C1=C/N(C)C	2.9µM*	3%	21µM*	2%	?	5.8µM*
Cc1c(C(=O)Nc2ccc(C(C)C)cc2)sc2nc3n(c(=O)c12)CCC3	·	·	·	·	i	?
CCN(c1ccc(OC)cc1)S(=O)(=O)N1CCCC(C(=O)NCc2cccc(C)c2)C1 (centres undefined)	-7%	-1%	-3%	9%	i	i
Cc1ccc(CNC(=O)c2ccc3c(=O)n(-c4ccccc4)c(=O)[nH]c3c2)cc1	·	·	·	·	i	i
COc1cccc(CNC(=O)c2cccc(-n3c(C)nc4cccnc43)c2)c1OC	·	·	·	·	i	i
NNC(=O)c1cc2c(s1)-c1cc(Cl)ccc1SC2	?	29µM*	?	21µM*	i	?
Cc1ccc(C(C)C)cc1OCCCCN1CCCC1	1%	12%	3%	?	21µM*	i
CC1(C)N=C(N)N=C(N)N1c1ccc(OCC(=O)Nc2ccccc2)c(Cl)c1	0.37µM*	·	0.73µM*	·	?	?
COc1ccc(F)cc1C(=O)C1CCCN(Cc2cccn2-c2ccccn2)C1 (centres undefined)	?	?	?	?	i	i
CCOCC(O)CNc1ccccc1 (centres undefined)	17%	-5%	10%	-3%	i	i
CCc1ccc(Nc2nnc(SCC(=O)Nc3sccc3C(N)=O)s2)cc1	?	?	-30%	16µM*	?	?
